Assay outcomes as filed in PubChem BioAssay.
Fluor 339 460: intrinsic fluorescence of library compounds, ex339/em460 – biochemical, MLSMR library, data from DPM-DC assay, artefact control, profiling panel | compound autofluorescence, ex339/em460 nm, NADH buffer; hits give high values; 1 = no-compound wells, NADH background | fluorescence fold increase at 10 µM | actives 5.5% (n = 65,000);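 active = at 10 µM, mean starting fluorescence two-fold or more over control wells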;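 also: signal is the first read of a kinetic run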
NADH enzymes: blocks coupling enzymes of NAD/NADH assays; AID 774; IC50, µM (top dose mostly 10 µM), without a hit: at the top dose inhibition; coupled PK/LDH NADH assays, four targets; actives 0.02% (n = 65,000);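 active = single-dose screening hits from any of four coupled enzyme assays that gave an IC50 when retested across doses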;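 also: the DPM-DC format reads NADH fluorescence rather than 340 nm absorbance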
DPM-DC inhibit: blocks S. pneumoniae diphosphomevalonate decarboxylase; purified DPM-DC, PK/LDH coupled NADH fluorescence; calls only at 10 µM; actives 0.49% (n = 65,000);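 active = the 320 compounds with the highest percent inhibition in the single-dose primary screen, excluding strongly autofluorescent ones, cut at about 32% in these data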;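 also: kinetic rate of NADH fluorescence loss reporting ADP formed by the decarboxylase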
Spn PMK inh: S. pneumoniae PMK inhibition; purified PMK, PK/LDH-coupled NADH absorbance 340 nm; inhibition, % at 10 µM; actives 0.49% (n = 65,000); AID 539;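 active = top-ranked compounds by inhibition in the single 10 µM screen, taking a fixed number of the strongest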;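 also: 0% = full reaction with DMSO carrier and 100% = background rate without enzyme reaction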
A340 absorber: compound absorbs light at 340 nm | compound absorbance at 340 nm, fold over control | fold change at 10 µM | 65,000 tested, under 10 active | AID 708;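 active = at 10 µM dose, initial 340 nm absorbance at least 2 fold that of control wells; inactive = change under 2 fold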;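 also: initial absorbance extrapolated from kinetic A340 decline of NADH oxidation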
Spn MK inh: inhibitors of Streptococcus pneumoniae mevalonate kinase. purified MK, PK/LDH-coupled NADH absorbance 340 nm. inhibition, % at 10 µM. actives 0.48% (n = 65,000);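 active = ranked among the strongest by inhibition in the single 10 µM screen, a fixed top-ranked set picked for dose follow-up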
Starred values were filed as active, the others as inactive; i = inactive; · = no result given; + = active, no number. The list is not random: actives were taken first. Their share in the collection is about 6.5%.

SMILES	Fluor 339 460	NADH enzymes	DPM-DC inhibit	Spn PMK inh	A340 absorber	Spn MK inh
O=C1C2C3C=CC(C3=C3CCCCC3)C2C(=O)N1Cc1ccccc1 (configuration not stated)	1.1	2%	i	0	1	7
CCn1c(=NC(=O)c2ccc(S(=O)(=O)N3CCOCC3)cc2)sc2cccc(OC)c21	4.7*	2%	·	4	1.1	0
CCCCOn1c(C)c(C(=O)OCC)c2c3nonc3ccc21	2.6*	2%	i	14	0.99	0
CCCCOc1ccc(C(=O)NCc2ccccn2)cc1	1.1	0%	i	0	1.1	1
CCOC(=O)C1CCN(c2nc(-c3ccccc3)nc3c2oc2ccccc23)CC1	2.1*	6%	i	10	1	7
COc1ccc(CCNc2oc(-c3ccc(OC)c(OC)c3)nc2C#N)cc1	3.9*	4%	·	0	1.1	8
CC(C)(C)NC1=CC(=O)OC12CCCCC2	1.1	3%	i	0	1	9
CCC(=O)N(Cc1cc2cc(OC)ccc2[nH]c1=O)c1cc(C)ccc1C	2.4*	20%	+	20	1	7
COc1cccc(-c2cn3nc4c(nc3n2)CCCC4)c1	2.6*	11%	i	11	1	6
CCOC(=O)CSC1=Nc2ccccc2C2=NC(CC(=O)NCc3cccs3)C(=O)N12 (configuration not stated)	1.2	3%	i	9	1	6
c1csc(-c2ncc3ccccn23)c1	3.4*	9%	·	12	1.2	6
COc1ccc(OC)c2c(C)cc(N3CCN(C(=O)c4ccc(F)cc4)CC3)nc12	2.9*	6%	i	4	1.1	3
COc1ccc(CCn2c(=N)c(C#N)cc3c(=O)n4ccccc4nc32)cc1	1.3	4%	i	1	1	10
N#Cc1c(-c2ccco2)cc(-c2cccnc2)nc1N	3.7*	12%	·	17	1.1	7
Cc1oc2cc(O)cc(O)c2c(=O)c1-c1ccc2c(c1)OCCCO2	1.1	3%	i	2	1	8
OCCCc1nc2n(n1)C(c1ccccc1)C=C(c1ccc(F)cc1)N2 (configuration not stated)	2*	7%	i	7	1.1	1
COc1ccc(C2C=C(c3ccc(Br)cc3)Nc3nc(N4C(=O)CCC4=O)nn32)cc1 (configuration not stated)	3.9*	6%	·	8	1.1	3
O=C(c1cc(-c2cccnc2)nc2ccc(Br)cc12)N1CCC2(CC1)OCCO2	1.1	2%	i	3	1.1	2
CCOC(=O)N1CCN(C(=O)c2nc3ccccc3s2)CC1	1.1	4%	i	6	1	6
C=C(C)COc1ccc2c(C)c(CC(=O)OC)c(=O)oc2c1C	3.8*	1%	·	0	1.1	2
Cc1cc(NC(=O)CSc2nc(-c3cccs3)cc(C(F)(F)F)n2)no1	1.2	6%	i	15	1.1	0
CC(=O)Nc1cc(S(=O)(=O)C(F)(F)F)ccc1Cl	1.1	1%	i	1	1	2
O=C(c1noc2c1CCCCC2)N1CCN(C(c2ccccc2)c2ccccc2)CC1	1.1	2%	i	0	1	7
CC1(C)CC(=O)C2=C(C1)N(c1cccc(O)c1)C1=C(C2)C(=O)CC(C)(C)C1	3.6*	12%	·	13	1	10
Cc1cc(=O)oc2cc3c(cc12)OCCO3	3.6*	2%	·	0	1.1	4
SMILES	Fluor 339 460	NADH enzymes	DPM-DC inhibit	Spn PMK inh	A340 absorber	Spn MK inh
c1coc(CNc2ncnc3nc[nH]c23)c1	1.1	5%	i	0	1	14
COc1cc2c(cc1OC)-c1cc(N3CCCCCC3)nc(=O)n1CC2	2.5*	9%	i	15	1.2	2
COc1nc(-c2ccc(Cl)cc2)ccc1-c1noc(-c2ccco2)n1	1.7	8%	i	0	1.1	7
Cc1ccccc1OCCCCc1c(C)n[nH]c1C	1.1	15%	i	31*	1	7
COCCn1c(SCC(=O)c2ccc(F)cc2)nnc1C(C)C	1	4%	i	5	0.98	7
CC(C)CNC(=O)c1cc(-c2ccco2)on1	1.1	3%	i	4	1	6
COc1ccc(-c2nc(C#N)c(N3CCCCCC3)o2)cc1OC	3.9*	15%	·	16	1.1	13
c1ccc(N=P(c2nc3ccccc3o2)(N2CCOCC2)N2CCOCC2)cc1	1	4%	i	1	0.96	4
CCOC(=O)N1CCN(c2c(-c3ccc(C)cc3)c(=O)c2=O)CC1	1.1	8%	i	17	1.1	6
O=C(OCC(=O)N1CCCC1)c1cccs1	0.94	5%	i	12	1	0
Cc1cc(OC(=O)c2ccc(S(=O)(=O)N(C)C)cc2)cc(=O)o1	1.1	7%	i	18	0.97	4
O=C(NCc1ccco1)c1nc2nc(-c3cccs3)cc(C(F)(F)F)n2n1	3.8*	1%	·	0	1.2	2
COc1ccc(Cn2c(C)nc3oc4cc(OC)ccc4c(=O)c3c2=O)cc1	1.1	2%	i	0	1.1	6
CCN(CC)CCCNC(=O)c1cn(CCOC)c(=O)c2c1c1ccccc1n2C	4.4*	8%	·	10	1	6
CC(=O)c1ccc(N2CCN(C(=O)C3CCN(S(=O)(=O)Cc4ccccc4)CC3)CC2)cc1	1.2	7%	i	16	1.1	6
CCOC(=O)CSC(C)C(=O)Nc1nnc(C(C)C)s1 (configuration not stated)	1.1	1%	i	0	1	3
CCCc1cc(NCCCCO)n2c(nc3ccccc32)c1C#N	2.4*	8%	·	10	1	5
CCOc1cc(NC2CS(=O)(=O)CC2O)c(OCC)cc1NC(=O)c1ccccc1 (configuration not stated)	1.1	1%	i	4	1.1	0
COC(=O)c1ccc2ccn(CC(=O)NC(C)C)c2c1	2.1*	4%	·	0	1.1	8
CC(C)OCCCNC(=O)c1c(N)n(/N=C/c2ccccn2)c2nc3ccccc3nc12	1.4	4%	i	3	1.1	2
Cc1cccc(NC(=O)c2ccc(S(=O)(=O)N3CCCCC3)cc2)n1	1.1	3%	i	10	1	0
COC(=O)CNc1nc(-c2ccccc2F)nc2ccccc12	1.1	10%	i	28*	0.92	2
CC(=O)Oc1ccc2oc(C)c(C(=O)N3CCOCC3)c2c1	1.1	0%	i	0	1	0
